Data on 25 targets can be found in the supplement of paper PMC10849652.

Targets with a hit are over-represented here; the source holds about 8,800 in all. About 0.5% of all pairs of compound and target were hits. Values without a mark were called inactive.

Assay in all cases: log2 fold change, soluble protein after heating vs DMSO (PISA); higher = thermal stabilisation; K562 lysate, 10 uM; active = over 0.2 and 3.5 SD of the protein, either way, in both replicates (recomputed)
Compound in assay [1]: NCC(=O)Nc1ccc(-n2nc(C(F)(F)F)cc2-c2ccc3c(ccc4ccccc43)c2)cc1
The method, boiled down:
(§1)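 The values are log-two fold changes in thermal stability compared with solvent controls and come from duplicates. They were obtained by TMTpro 16plex LC-MS/MS, with channel sums equalised, on the supernatant after 21,000xg for 90 min. That supernatant came from crude K562 extract at 1 mg/mL protein treated with 10 μM compound for 30 min, heated for 3 min across 48°C-58°C, pooled and brought to 0.5% NP-40 at 4°C.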

Compound in the next assay: O=C(CCCCCCC(=O)Nc1ccccc1)NO [vorinostat]
An outline of the steps: as §1

Compound in a further assay: O=C(O)c1ccc2c(c1)nc(Nc1cccc(Cl)c1)c1ccncc12 [silmitasertib]
An outline of the steps:
as §1

Compound in assay [2]: O=C1NC(=O)C(c2cnc3ccccn23)=C1c1cn2c3c(cc(F)cc13)CN(C(=O)N1CCCCC1)CC2
The method, boiled down: as §1

Compound in a further assay: c1cn2cc(-c3ccc4cn[nH]c4c3)nc(Nc3ccc(N4CCOCC4)cc3)c2n1 [entospletinib]
An outline of the steps: as §1

Sequence of UniProt P35914 (P35914 whole entry, looked up): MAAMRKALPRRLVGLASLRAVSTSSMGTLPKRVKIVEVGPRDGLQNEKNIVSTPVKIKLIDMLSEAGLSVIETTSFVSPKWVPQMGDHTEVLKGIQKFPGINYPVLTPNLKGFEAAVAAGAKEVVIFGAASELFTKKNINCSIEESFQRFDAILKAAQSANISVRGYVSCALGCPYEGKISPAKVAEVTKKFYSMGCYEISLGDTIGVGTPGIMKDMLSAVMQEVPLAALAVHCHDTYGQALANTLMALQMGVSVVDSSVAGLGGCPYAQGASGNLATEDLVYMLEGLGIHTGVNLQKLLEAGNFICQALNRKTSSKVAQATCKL
Sequence of UniProt Q6P9B9 (Q6P9B9 whole entry, looked up): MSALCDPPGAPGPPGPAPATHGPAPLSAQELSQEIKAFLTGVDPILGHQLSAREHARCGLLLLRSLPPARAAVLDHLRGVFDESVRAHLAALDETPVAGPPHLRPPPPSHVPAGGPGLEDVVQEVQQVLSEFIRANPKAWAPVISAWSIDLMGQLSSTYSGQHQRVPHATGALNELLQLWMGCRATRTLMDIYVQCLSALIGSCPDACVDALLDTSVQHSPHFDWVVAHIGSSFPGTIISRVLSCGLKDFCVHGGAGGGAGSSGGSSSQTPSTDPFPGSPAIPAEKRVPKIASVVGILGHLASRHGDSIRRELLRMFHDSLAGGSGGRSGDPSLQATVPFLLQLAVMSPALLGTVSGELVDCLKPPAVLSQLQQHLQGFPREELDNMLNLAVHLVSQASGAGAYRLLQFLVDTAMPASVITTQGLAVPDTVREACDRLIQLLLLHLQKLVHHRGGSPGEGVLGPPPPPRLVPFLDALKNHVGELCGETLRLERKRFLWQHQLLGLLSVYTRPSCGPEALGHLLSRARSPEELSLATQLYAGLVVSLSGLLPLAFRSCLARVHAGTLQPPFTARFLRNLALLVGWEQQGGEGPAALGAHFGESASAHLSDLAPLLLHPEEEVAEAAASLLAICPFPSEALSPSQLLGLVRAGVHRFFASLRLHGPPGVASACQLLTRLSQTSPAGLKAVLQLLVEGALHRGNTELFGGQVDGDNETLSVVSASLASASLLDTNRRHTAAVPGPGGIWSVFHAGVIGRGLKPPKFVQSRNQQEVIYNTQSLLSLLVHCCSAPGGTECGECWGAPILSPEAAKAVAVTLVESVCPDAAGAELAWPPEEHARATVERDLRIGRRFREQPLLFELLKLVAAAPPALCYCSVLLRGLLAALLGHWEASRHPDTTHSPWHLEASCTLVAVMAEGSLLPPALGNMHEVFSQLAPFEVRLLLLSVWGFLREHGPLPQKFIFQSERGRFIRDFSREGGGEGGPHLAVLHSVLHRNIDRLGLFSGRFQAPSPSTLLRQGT
Sequence of UniProt Q8IYU2 (Q8IYU2 whole entry, looked up): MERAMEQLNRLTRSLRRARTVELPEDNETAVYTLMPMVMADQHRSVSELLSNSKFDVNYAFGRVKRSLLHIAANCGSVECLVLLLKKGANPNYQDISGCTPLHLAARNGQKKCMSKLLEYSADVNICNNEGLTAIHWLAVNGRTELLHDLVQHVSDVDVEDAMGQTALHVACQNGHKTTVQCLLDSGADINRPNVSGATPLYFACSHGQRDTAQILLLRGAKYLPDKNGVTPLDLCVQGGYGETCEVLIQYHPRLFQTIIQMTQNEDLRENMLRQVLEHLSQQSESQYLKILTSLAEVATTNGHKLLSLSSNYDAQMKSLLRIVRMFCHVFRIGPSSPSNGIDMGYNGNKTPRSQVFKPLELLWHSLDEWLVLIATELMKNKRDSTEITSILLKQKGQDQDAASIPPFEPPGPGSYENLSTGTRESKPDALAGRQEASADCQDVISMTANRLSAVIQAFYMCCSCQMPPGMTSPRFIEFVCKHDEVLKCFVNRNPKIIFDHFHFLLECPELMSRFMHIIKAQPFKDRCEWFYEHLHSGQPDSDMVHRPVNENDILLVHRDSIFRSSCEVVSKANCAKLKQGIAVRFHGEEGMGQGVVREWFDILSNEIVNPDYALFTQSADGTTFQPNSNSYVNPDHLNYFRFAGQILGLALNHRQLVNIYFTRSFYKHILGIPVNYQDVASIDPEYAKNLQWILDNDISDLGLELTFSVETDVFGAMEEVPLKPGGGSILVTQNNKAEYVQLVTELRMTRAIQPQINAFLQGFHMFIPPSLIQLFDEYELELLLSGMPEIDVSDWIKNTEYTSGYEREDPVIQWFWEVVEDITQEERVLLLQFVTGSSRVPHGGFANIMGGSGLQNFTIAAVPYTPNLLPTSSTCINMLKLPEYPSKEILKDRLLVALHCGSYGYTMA
Sequence of UniProt Q8IY47 (Q8IY47 whole entry, looked up): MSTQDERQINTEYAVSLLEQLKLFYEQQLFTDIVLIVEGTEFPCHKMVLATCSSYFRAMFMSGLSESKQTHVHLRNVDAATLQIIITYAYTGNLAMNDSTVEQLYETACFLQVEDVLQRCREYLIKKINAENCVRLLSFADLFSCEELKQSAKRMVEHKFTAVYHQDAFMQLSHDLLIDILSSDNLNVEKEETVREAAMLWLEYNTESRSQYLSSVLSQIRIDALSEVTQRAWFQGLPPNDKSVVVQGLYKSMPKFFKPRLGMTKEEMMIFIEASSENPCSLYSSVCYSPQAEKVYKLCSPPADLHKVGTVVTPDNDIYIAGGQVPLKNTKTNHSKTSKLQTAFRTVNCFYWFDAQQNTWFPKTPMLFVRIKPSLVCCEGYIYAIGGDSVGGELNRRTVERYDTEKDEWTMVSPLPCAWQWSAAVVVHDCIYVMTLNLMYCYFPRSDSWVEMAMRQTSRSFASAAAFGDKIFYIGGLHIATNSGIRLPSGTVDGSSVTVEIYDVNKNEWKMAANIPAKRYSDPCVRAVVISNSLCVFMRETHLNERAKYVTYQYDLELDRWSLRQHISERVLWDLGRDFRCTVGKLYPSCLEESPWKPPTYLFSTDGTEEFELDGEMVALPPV
Sequence of UniProt P50053 (P50053 whole entry, looked up): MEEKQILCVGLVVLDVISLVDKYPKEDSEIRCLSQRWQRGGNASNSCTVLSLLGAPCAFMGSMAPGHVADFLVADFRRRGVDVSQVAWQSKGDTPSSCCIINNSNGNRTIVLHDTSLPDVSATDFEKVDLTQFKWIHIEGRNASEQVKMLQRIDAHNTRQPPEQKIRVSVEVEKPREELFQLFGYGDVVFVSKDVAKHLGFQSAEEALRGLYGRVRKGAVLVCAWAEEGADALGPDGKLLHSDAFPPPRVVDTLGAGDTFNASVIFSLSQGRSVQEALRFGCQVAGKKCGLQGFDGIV
Sequence of UniProt Q01581 (Q01581 whole entry, looked up): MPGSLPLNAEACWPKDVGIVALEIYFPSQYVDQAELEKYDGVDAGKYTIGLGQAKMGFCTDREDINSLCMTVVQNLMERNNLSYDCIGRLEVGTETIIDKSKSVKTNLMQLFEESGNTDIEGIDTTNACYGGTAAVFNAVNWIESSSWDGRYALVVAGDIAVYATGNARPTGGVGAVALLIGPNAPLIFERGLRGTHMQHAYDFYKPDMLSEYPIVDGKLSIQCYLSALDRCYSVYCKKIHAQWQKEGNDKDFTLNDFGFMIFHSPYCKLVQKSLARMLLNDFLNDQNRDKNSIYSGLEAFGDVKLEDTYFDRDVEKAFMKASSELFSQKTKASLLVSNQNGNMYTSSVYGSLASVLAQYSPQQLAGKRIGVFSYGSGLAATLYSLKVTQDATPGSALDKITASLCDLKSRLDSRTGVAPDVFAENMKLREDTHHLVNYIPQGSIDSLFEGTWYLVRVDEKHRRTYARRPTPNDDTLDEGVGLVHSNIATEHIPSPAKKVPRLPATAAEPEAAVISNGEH
Sequence of UniProt Q9NWZ3 (Q9NWZ3 whole entry, looked up): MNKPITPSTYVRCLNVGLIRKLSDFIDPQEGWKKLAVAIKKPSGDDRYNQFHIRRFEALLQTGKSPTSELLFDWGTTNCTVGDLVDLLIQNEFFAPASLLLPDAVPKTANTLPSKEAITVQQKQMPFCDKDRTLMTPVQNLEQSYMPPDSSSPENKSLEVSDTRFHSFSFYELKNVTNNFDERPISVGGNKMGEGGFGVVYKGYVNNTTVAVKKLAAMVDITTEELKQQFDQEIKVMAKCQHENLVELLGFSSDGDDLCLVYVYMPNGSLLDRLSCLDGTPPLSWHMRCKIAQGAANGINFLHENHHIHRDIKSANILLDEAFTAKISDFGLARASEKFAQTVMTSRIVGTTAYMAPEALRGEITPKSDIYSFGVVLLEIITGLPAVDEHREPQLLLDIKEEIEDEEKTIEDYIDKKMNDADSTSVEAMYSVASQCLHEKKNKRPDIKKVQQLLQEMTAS
Sequence of UniProt Q8IU81 (Q8IU81 whole entry, looked up): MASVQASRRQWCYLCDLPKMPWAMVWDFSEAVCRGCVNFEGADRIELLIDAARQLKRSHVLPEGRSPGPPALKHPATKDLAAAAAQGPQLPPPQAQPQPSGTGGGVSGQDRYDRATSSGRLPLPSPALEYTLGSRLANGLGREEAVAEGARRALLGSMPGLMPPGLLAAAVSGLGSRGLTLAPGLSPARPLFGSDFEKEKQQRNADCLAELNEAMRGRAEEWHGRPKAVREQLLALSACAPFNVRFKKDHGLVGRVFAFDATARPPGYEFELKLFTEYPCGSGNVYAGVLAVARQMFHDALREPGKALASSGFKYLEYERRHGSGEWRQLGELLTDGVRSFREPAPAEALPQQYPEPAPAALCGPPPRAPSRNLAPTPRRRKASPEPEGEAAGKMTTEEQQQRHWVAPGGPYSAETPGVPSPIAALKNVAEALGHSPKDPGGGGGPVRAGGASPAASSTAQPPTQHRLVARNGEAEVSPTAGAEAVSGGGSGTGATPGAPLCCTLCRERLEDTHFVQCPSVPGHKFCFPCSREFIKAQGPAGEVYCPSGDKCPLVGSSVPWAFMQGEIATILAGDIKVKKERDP
Sequence of UniProt P02724 (P02724 whole entry, looked up): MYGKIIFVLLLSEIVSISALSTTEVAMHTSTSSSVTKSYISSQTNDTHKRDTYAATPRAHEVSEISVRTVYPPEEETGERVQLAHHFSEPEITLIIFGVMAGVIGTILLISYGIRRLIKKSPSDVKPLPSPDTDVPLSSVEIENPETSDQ

For KBTBD2 (UniProt Q8IY47), the log2 fold change in assay [1] was 0.047; with vorinostat it was 0.145; in the assay with silmitasertib, -0.039; in assay [2], 0.038; with entospletinib, 0.026.
For INPP4A (UniProt Q96PE3) the same measures were 0.016, -0.106, 0.002, -0.013 and 0.006.
The like results for HMGCS1 (UniProt Q01581) were, in that order, 0.018, 0.53 (active), 0.011, 0.013 and -0.002.
The like results for HNRNPLL (UniProt Q8WVV9) were, in that order, 0.009, -0.653 (active), 0.035, 0.004 and 0.034.
In the case of HADHA (UniProt P40939), the log2 fold change in assay [1] was 0.052; in the assay with vorinostat it was -0.159; with silmitasertib, -0.026; in assay [2], 0.302; with entospletinib it was 0.027.
Turning to IRAK4 (UniProt Q9NWZ3), the log2 fold change in assay [1] was -0.031; with vorinostat, -0.218; in the assay with silmitasertib it was 0.055; in assay [2], -0.106; in the assay with entospletinib it was 0.042.
Consider ITM2B (UniProt Q9Y287), for which the log2 fold change is -0.101 in assay [1], 0.141 in the assay with vorinostat, 0.013 with silmitasertib and 0.004 in assay [2].
Take KDM1A (UniProt O60341): the log2 fold change in assay [1] was 0.01; in the assay with vorinostat, -0.163; with silmitasertib it was 0.009; in assay [2] it was -0.009; in the assay with entospletinib it was 0.01.
On to HDAC1 (UniProt Q13547), for which the log2 fold change is 0.018 in assay [1]; 0.644 (active) with vorinostat; -0.008 with silmitasertib; -0.015 in assay [2]; 0.008 with entospletinib.
In the case of HACE1 (UniProt Q8IYU2), the log2 fold change was 0.183 in assay [1]; -0.126 in the assay with vorinostat; -0.002 with silmitasertib; 0.084 in assay [2]; 0.012 with entospletinib.
The like results for HMGCL (UniProt P35914) were, in that order, -0.025, -0.226 (active), 0.059, 0.033 and 0.
For HNRNPD isoform 2 (UniProt Q14103) the same measures were 0.018, 0.155, 0.009, 0.063 and -0.006.
Take HNRNPM (UniProt M0R019): the log2 fold change in assay [1] is -0.198.
As to HNRNPL (UniProt P14866), the log2 fold change was 0.005 in assay [1]; -0.445 (active) in the assay with vorinostat; 0.072 with silmitasertib; 0.028 in assay [2]; 0.007 with entospletinib.
HIST2H2BC (UniProt Q6DN03): the log2 fold change in assay [1] is 0.018; with vorinostat it was 0.133; in the assay with silmitasertib it was -0.098; in assay [2], -0.019; with entospletinib it was -0.062.
For IRF2BP1 (UniProt Q8IU81) the same measures were 0.021, -0.4 (active), -0.003, -0.03 and 0.01.
The like results for IRF2BPL (UniProt Q9H1B7) were, in that order, -0.018, -0.324 (active), 0.02, 0.006 and -0.065.
Turning to IARS2 (UniProt Q9NSE4), the log2 fold change in assay [1] was -0.002; with vorinostat it was 0.079; in the assay with silmitasertib, -0.01; in assay [2] it was -0.021; with entospletinib, 0.01.
For KHK isoform 2 (UniProt P50053) the same measures were 0.035, 0.045, 0.018, -0.053 and 0.033.
For HMGN4 (UniProt O00479) the same measures were -0.095, 0.192, -0.012, 0.067 and 0.163.
On to INTS5 (UniProt Q6P9B9), for which the log2 fold change was -0.045 in assay [1]; -0.56 (active) with vorinostat; 0.088 with silmitasertib; 0.039 in assay [2]; 0.093 in the assay with entospletinib.
For GYPA (UniProt P02724) the same measures were -0.028, 0.152, -0.097, -0.04 and 0.019.
For HIST2H2AA3 (UniProt Q6FI13) the same measures were -0.056, 0.12, -0.073, 0.068 and -0.106.
The like results for GRB10 (UniProt Q13322) were, in that order, -0.001, -0.402 (active), 0.065, 0.008 and 0.007.
Turning to HNRNPM (UniProt P52272), the log2 fold change in assay [1] was -0.008; with vorinostat it was -0.235 (active); with silmitasertib, 0.022; in assay [2], -0.05; with entospletinib it was 0.015.
